In ChEMBL document CHEMBL3433997, “St. Jude Leishmania screening dataset” (2016) one finds inhibition data, which are given here for 40 compounds.

By inhibition is commonly meant the change of the read-out against control, counted positive when it falls.

In the assay the target is Solute carrier family 2, facilitated glucose transporter member 1 (Homo sapiens) (UniProt P11166). The assay can be described thus: ST_JUDE_LEISH: Cytotoxicity at 2uM final concentration against transgenic Leishmania Mexicana promastigotes LmGLUT1 that are glucose transport deficient and complemented with the human glucose transporter GLUT1. Activity is measured by DNA content using SYBR green in vitro. The assay is classed as functional.
Chain of Solute carrier family 2, facilitated glucose transporter member 1 (Homo sapiens) (P11166 whole entry): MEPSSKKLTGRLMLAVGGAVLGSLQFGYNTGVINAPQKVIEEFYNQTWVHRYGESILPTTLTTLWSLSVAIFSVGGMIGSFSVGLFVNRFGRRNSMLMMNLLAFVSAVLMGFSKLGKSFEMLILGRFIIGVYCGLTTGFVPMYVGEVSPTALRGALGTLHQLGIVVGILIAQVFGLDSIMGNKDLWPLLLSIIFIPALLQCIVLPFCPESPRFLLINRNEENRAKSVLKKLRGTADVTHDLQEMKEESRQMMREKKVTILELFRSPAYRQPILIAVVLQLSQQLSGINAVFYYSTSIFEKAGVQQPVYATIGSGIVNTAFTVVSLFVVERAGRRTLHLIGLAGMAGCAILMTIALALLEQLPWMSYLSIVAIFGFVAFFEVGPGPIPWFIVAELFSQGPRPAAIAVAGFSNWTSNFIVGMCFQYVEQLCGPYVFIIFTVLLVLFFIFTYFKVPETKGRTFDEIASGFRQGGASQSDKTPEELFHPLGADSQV
Turning to `CC(=O)Nc1nc(C(=O)Nc2ccc(-c3ccc(-c4nc5cccc(C)c5[nH]4)cc3)cc2)cs1`, the inhibition stood at 10.7%.
With `COc1ccc2nccc([C@@H](O)CN3CCC(NC(=O)/C=C/c4ccc5[nH]c(=O)ccc5c4)CC3)c2c1`, the inhibition is 2.93%.
Next, `COc1ccc(CNC2CCCC2)cc1-c1ccc(S(=O)(=O)NCCN2CCCC2)s1`: 1.79%; `COc1ccc2[nH]ccc(=NN=Cc3ccccc3Cl)c2c1`: 7.36%; `CCCCCCCCNCC(O)c1cc(-c2ccc(Cl)cc2)nc2cc(C)ccc12` (stereo not given): 3.01%.
Regarding `CC1(C)NC(N)=NC(=N)N1OCCCc1cccc(C(F)(F)F)c1`, the inhibition was -0.43%.
Next, `CC(=O)c1cccc2c(NC(=O)Nc3ccc4nccc(N5CCN(C)CC5)c4c3)cccc12`: 7.67%; `CC(Cc1ccc(CN2CCN(Cc3ccccc3)CC2)cc1)NCC(O)c1cccc(C(F)(F)F)c1` (stereo not given): 5.03%; `COc1ccc2nc3cc(Cl)ccc3c(NCCCN3CCNCC3)c2c1`: 3.27%.
For `COc1ccc(NC(=O)[C@H](Cc2ccccc2)Nc2cc(C)nc(NCCN3CCCC3)n2)cc1` the value was 11.2%.
Next, `CS(=O)(=O)N(c1ccccc1)c1cc(C(=O)N[C@@H](Cc2ccccc2)[C@H](O)CNC2CCCCC2)cc(N2CCCC2=O)c1`: 1.9%.
Turning to `COc1ccc(NCCCNc2ccnc3ccccc23)cc1`, the inhibition turned out to be 5.01%.
For `Fc1ccc2[nH]c(-c3cccc(-c4ccc(CN5CCN(c6cnccn6)CC5)cc4)c3)nc2c1` the value was 14.3%; for `CC(=O)N1N=C(c2ccc(Cl)cc2)Sc2c1nc(C1CCCCC1)n2C(C)=O`, -0.67%.
For the compound `CCN(CC)CCN(Cc1ccc(-c2ccc(C(F)(F)F)cc2)cc1)C(=O)Cn1c(CCc2cc(F)cc(F)c2F)nc(=O)c2ccccc21`, the inhibition came out at 2.05%.
Next, `CC(=O)Nc1ccc(C(=O)Nc2ccc(-c3cccc(-c4nc5cc(C(F)(F)F)ccc5[nH]4)c3)cc2)cn1`: -0.12%.
Next, `O=C(Nc1cccc(F)c1)N1CCC(CN2CCOC(c3ccccc3)(c3ccccc3)C2)CC1`: 3.49%.
For `O=C(Nc1ccc(OC2CCN(Cc3ccccc3)C2)c(Cl)c1)c1ccsc1` (stereo not given) the value was 1.05%.
Take `Cc1cc(-c2ccc(S(=O)(=O)Nc3cc4c(cc3OC(C)C)CCN(C)CC4)cc2)ccc1Cl`: the inhibition was -2.82%.
Next, `Cc1cc(O)c(-c2ccc(S(=O)(=O)c3ccc(Cl)cc3)cc2)c(C)n1`: 0.09%; `OC1CCCN(Cc2ccc(-c3ccc(-c4nc5cc(F)ccc5[nH]4)s3)cc2)C1` (stereo not given): 3.05%.
Regarding `COc1ccc(CNC2CCN(C)CC2)cc1-c1ccc(S(=O)(=O)NCCc2ccccn2)c(C)c1`, the inhibition came out at 4.11%.
Regarding `O=C(NC1CCN(CC2(c3ccccc3)CCCC2)CC1)c1n[nH]cc1Cl`, the inhibition was 0.19%.
In the case of `CNc1nc(N/N=C/c2cc3c(cc2[N+](=O)[O-])OCO3)nc(Nc2cccc(C(F)(F)F)c2)n1`, the inhibition worked out at 6.24%.
For `CCCC(=O)Nc1ccc(OCCCN(Cc2ccccc2OC(F)(F)F)c2ccc(C#N)c(C(F)(F)F)c2)cc1` the value was 3.69%; for `Cn1nccc1C(=O)NCCNCc1cccc(-c2ccc(-c3nc4cc(C(F)(F)F)ccc4[nH]3)cc2)c1`, -3.3%; for `CN1CCN(c2ccnc3cc4c(cc23)N(Cc2ccccc2)CC4)CC1`, -1.34%.
Take `CCCCc1cc(NCC)nc(Nc2ccc(F)cc2)n1`: the inhibition was determined as 18.4%.
For the compound `COC(=O)Nc1cc(C(F)(F)F)ccc1N1CCC(CNS(=O)(=O)c2ccc(OC)cc2)CC1`, the inhibition is 7.63%.
For `COc1cc2c(cc1COc1ccccc1)CCN1Cc3cc(OC)c(OC)cc3CC21` (stereo not given) the value was 1.91%; for `CCc1ccnc2c(N3CCCC3=O)cc(C(=O)N[C@@H](Cc3ccccc3)[C@H](O)CNC3CCOCC3)cc12`, 3.63%.
For `CCc1c(C)nc(-n2nc(C)cc2NC(=O)C2c3ccccc3Oc3ccccc32)[nH]c1=O` the value was -0.64%; for `Cc1ccccc1C1CCN(C2CCC(NC(=O)C3=Cc4ccccc4OC3)CC2)CC1` (stereo not given), 5.24%; for `CCCNCc1ccc(-c2ccc(CN(CCOC)C(=O)CCC(=O)c3ccc(OC)c(F)c3)cc2)nc1`, 0.12%.
For `OC(c1ccc(Cl)cc1)(c1ccc(Cl)cc1)C(c1ccc(Cl)cc1)n1ccnc1` (stereo not given) the value was 8.37%; for `O=C(CCn1c2ccccc2c2ccccc21)NN=Cc1ccco1`, 7.25%; for `COc1ccccc1CCNc1nc(C)cc(N[C@@H](CC(C)C)C(=O)NCCc2ccccc2)n1`, 2.53%.
Regarding `CN(C(=O)/C=C/c1cc(C(F)(F)F)ccc1F)C1CCN(CCCCCNC(=O)/C=C/c2ccc(Cl)c(Cl)c2)CC1`, the inhibition was found to be 3.67%.
For `CCCNCc1ccc(-c2ccc(CN(CC3CCCO3)C(=O)C3CC(=O)c4ccccc43)cc2)nc1` (stereo not given) the value was 6.13%; for `CCN(CCNc1nc(NCCc2cnc[nH]2)nc(N(CCC#N)Cc2ccccc2)n1)c1cccc(C)c1`, 12.1%.
